One may read the AC50 as the midpoint of the concentration-response curve, whichever way the signal moves.

Screen size: about 16,000 compounds; about 5,700 (36%) were called active. Roughly 24% stayed inconclusive and do not appear here. Some of the results follow. Unmarked numbers belong to inactive results. The call rests on the fitted dose curve; in most records, active means well fitted curve in the direction sought with a large enough effect; inconclusive means small, poorly fitted or top-dose-only effect, or effect the other way; inactive means no such curve, though single readings can be large or run the other way. Square brackets hold non-standard residues; d marks the D form. Peptide text beside a SMILES is read from it. * marks the point of attachment. ξ: configuration not given here. Cbz = O=C(OCc1ccccc1)*; OBn = c1ccc(CO*)cc1; ξP = O=C(O)C1CCCN1
On the % scale 0 is the no-effect control and ±100 the full control effect.

In this test the target is Cytochrome P450 1A2 (Homo sapiens) (UniProt P05177). The test is described as follows: Cytochrome panel assay with activity outcomes. To be noted: recombinant CYP, pro-luciferin dealkylation, luminescence, p450-cyp1a2; series mostly up to 57.1 µM.
Chain of Cytochrome P450 1A2 (Homo sapiens) (P05177 whole entry, looked up): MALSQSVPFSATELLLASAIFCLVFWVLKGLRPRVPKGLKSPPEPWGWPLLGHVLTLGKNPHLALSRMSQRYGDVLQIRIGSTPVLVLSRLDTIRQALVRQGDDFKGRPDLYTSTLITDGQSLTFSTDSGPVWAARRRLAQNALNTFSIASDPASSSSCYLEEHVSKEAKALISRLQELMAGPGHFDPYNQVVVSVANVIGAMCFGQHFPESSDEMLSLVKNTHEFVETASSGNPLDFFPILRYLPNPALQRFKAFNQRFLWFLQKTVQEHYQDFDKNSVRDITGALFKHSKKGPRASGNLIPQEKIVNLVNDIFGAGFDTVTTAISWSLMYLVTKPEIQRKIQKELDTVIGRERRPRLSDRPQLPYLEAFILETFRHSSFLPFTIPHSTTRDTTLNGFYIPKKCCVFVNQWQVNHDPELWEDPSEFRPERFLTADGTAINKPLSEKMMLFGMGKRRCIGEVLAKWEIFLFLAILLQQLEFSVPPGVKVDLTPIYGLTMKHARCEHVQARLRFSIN
On to `O=C(c1csnn1)N1CCC2(CC1)CCN(c1ncccn1)CC2`, for which the AC50 entry is “inactive”.
Take `Cc1ccc(-c2noc(CN3CCN(C(c4ccccc4)c4ccccc4)CC3)n2)cc1`: the AC50 entry is “inactive”.
For the molecule `O=C(N/N=C/c1cccnc1)c1ccc([N+](=O)[O-])cc1`, the AC50 is 5.01 µM (active).
On to `C[C@](O)(c1ccccc1)c1nccc2ccccc12`, for which the activity, negative = inhibition was -17.4% [at 11.4 µM].
On to `CC(=O)OC[C@@H]1O[C@@H](O/N=C2/C[C@@H](O)[C@@H](O)[C@@H]3[C@@H]4C(=O)N(C5CCCCC5)C(=O)[C@H]4CC[C@@H]23)[C@H](OC(C)=O)[C@H](OC(C)=O)[C@@H]1OC(C)=O`, for which the activity, negative = inhibition was 0.189% [at 11.4 µM].
Consider `COCCNc1ncnc2ccc(-c3cccnc3)cc12`, for which the AC50 was 0.2 µM (active).
On the same count and under the same terms, next, `CN(C)c1ncc2ncc(=O)n(C)c2n1`: 6.31 µM (active).
Same read-out and setting: the same measure for `O=C(c1csnn1)N1CCC2(CCN(Cc3ccccc3)CC2)CC1`: “inactive”; for `OCCN1CCOCCOCCN(CCO)CCN(CCO)CC1`: “inactive”; for `C/C(=N\NC(=O)c1ccc(Cl)cc1)c1ccc(Br)s1`: 1.26 µM (active).
Regarding `CC(C)[C@@H]1NC(=O)[C@H](CCCCN)NC(=O)[C@H](Cc2c[nH]c3ccccc23)NC(=O)[C@H](Cc2ccc(O)cc2)NC(=O)[C@H](C)N(C)C(=O)[C@H](Cc2ccccc2)NC1=O`, the AC50 result was “inactive”.
For the molecule `COCCn1c(=O)c(C)nc2cnc(N3CCNCC3)nc21`, the AC50 is 10 µM (active).
Turning to `N/C(=N\O)c1cn([C@@H]2O[C@@H](CO)[C@H](O)[C@@H]2O)c2ncnc(NO)c12`, the activity, negative = inhibition is -18.7% [at 2.29 µM].
Consider `Nc1ccc(N(c2ccccc2)c2ccc(N)cc2)cc1`, for which the AC50 is 17.8 µM (active).
The same measure, in the same setting: the same measure for `CCn1c(SCc2ccc(Cl)cc2Cl)nc2nc3c(cc2c1=O)CCCC3`: 3.55 µM (active); for `COC(=O)C(Cc1ccc(OC(=O)c2ccc(C(F)(F)F)cc2)cc1)N1Cc2ccccc2C1=O` (stereo unspecified): “inactive”.
Take `C/C=C\C[C@H](C)[C@H](O)[C@H]1C(=O)N[C@@H](CC)C(=O)N(C)CC(=O)N(C)[C@@H](CC(C)C)C(=O)N[C@@H](C(C)C)C(=O)N(C)[C@@H](CC(C)C)C(=O)N[C@@H](C)C(=O)N[C@@H](C)C(=O)N(C)[C@@H](CC(C)C)C(=O)N(C)[C@@H](CC(C)C)C(=O)N(C)[C@@H](C(C)C)C(=O)N1C`: the AC50 entry is “inactive”.
Turning to `CC(=O)N1CCC2(CCCN(c3cccc(-c4ccccc4)c3)C2)CC1`, the AC50 was 5.01 µM (active).
On to `O=S(=O)(c1ccccc1)N1CCC2(CCN(Cc3ccccc3)CC2)CC1`, for which the AC50 entry was “inactive”.
For `O=P(O)(O)CCP(=O)(c1ccccc1)c1ccccc1`, the AC50 entry was “inactive”.
Take `CCCCOc1ccc(/C=C/C(=O)NCCc2nc3ccccc3[nH]2)cc1`: the AC50 entry is “inactive”.
Still for that read-out and setting: the same measure for `CC(=O)N(/N=C/c1cccc(C)c1)c1nc(-c2ccc(Br)cc2)cs1`: 1.41 µM (active); for `O=C(CNC(=O)OCc1ccccc1)NCC(=O)N1CCCC1C(=O)OCc1ccccc1` (stereo not drawn) (Cbz-Gly-Gly-[ξP]-OBn): “inactive”.
Still for that read-out and setting: the same measure for `Cc1ccc(C(=O)Nc2cc3c(oc2=O)CCCC3=O)cc1`: 14.1 µM (active); for `CN1CCN(c2ncc3nc(-c4cc(F)cc(F)c4)c(=O)n(CCc4ccccc4)c3n2)CC1`: “inactive”.
For the molecule `CN(CCCNC(=O)c1ccc(/C=N/O)nc1)CCCN(C)Cc1ccccc1`, the AC50 result was “inactive”.
Still for that read-out and setting: next, `C#CCn1c(S(=O)(=O)Cc2ccc(OC)cc2)nc(-c2ccccc2)c1-c1ccccc1`: “inactive”; `O=C(CC(=O)c1ccncc1)c1ccccc1`: 0.1 µM (active).
On the same count and under the same terms, next, `CC(C)(C)c1cc(C(=O)O)c(CN2CCCCC2)o1`: “inactive”.
Take `Cc1cccc(C)c1NC(=O)c1cc2c(=O)c3ccccc3oc2nc1C(F)(F)F`: the AC50 entry is “inactive”.
Still for that read-out and setting: the same measure for `CN(C)C(=O)c1ccc(-c2cncnc2-n2ccnc2)cc1`: 20 µM (active).
`CCN1CCN(C(=O)N[C@H](C(=O)N[C@@H]2C(=O)N3C(C(=O)O)=C(CSc4nnnn4C)CS[C@@H]23)c2ccc(O)cc2)C(=O)C1=O`: the AC50 result is “inactive”.
On the same count and under the same terms, the same measure for `Cc1cc(C(C#N)c2cccc(Cl)c2)n2ncnc2n1` (stereo unspecified): 5.01 µM (active); for `CC(C)(C)NS(=O)(=O)c1ccc(NS(=O)(=O)c2ccc(F)cc2)cc1`: “inactive”; for `CN(C)CCNC(=O)Cn1nc(-c2ccc(Cl)cc2)ccc1=O`: “inactive”.
On to `O=C(CCNS(=O)(=O)c1ccc2c(c1)CCC(=O)N2)NCc1ccc2c(c1)OCO2`, for which the AC50 result is “inactive”.
For `COc1cccc(Cn2c(=O)cnc3cncnc32)c1`, the AC50 is 15.8 µM (active).
Still for that read-out and setting: next, `N#Cc1cccc(-c2nccc(NCc3cccs3)n2)c1`: 0.251 µM (active).
Still for that read-out and setting: next, `N#Cc1ccc(CN2CCC3(CC2)CCN(C(=O)c2cc(C(F)(F)F)cc(C(F)(F)F)c2)CC3)cc1`: “inactive”; `O=C(Nc1ccccc1)N1CCOCC1`: “inactive”; `Clc1ccc(C(c2nnnn2C2CCCC2)N2CCN(Cc3ccncc3)CC2)cc1` (stereo unspecified): 10 µM (active).
Take `CO[C@H]1C[C@@H]2C[C@H](O)C[C@@H](CC(=O)O[C@@H](/C=C\CC(C)C)C[C@@H]3CC[C@H](C)[C@@H](C1)O3)O2`: the activity, negative = inhibition is -2.91% [at 11.4 µM].
For the molecule `S=c1nc[nH]c2c1ncn2Cc1ccco1`, the activity, negative = inhibition is -16.3% [at 11.4 µM].
`Cc1cccc(Nc2ccncc2S(=O)(=O)NC(=O)NC(C)C)c1`: the AC50 result was “inactive”.
Still for that read-out and setting: next, `CNc1ccnc(-c2ccccc2C(F)(F)F)n1`: 12.6 µM (active); `O=C1N=C(N2CCOCC2)S/C1=C/c1cccs1`: 5.62 µM (active); `CCSC(=N)N`: “inactive”.
In the case of `COc1ccc(Nc2ncc(C(=O)N3CCN(Cc4ccccc4)CC3)c3ccccc23)cc1`, the AC50 entry was “inactive”.
Turning to `CC(C)CSC[C@@H]1O[C@H](n2cnc3c(N)nccc32)[C@H](O)[C@@H]1O`, the activity, negative = inhibition is 3.41% [at 11.4 µM].
With `CCCCNCCOCCOc1ccc(C)cc1[N+](=O)[O-]`, the AC50 is 0.794 µM (active).
Same read-out and setting: next, `O=[N+]([O-])c1cccc2c(Br)[nH]nc12`: 0.126 µM (active); `Cn1nc(-c2ccccc2)c(C(=O)Nc2ccc(Cl)cc2)c1Cl`: 1.26 µM (active).
For `CCCCOc1ccc(C(=O)CCN2CCCCC2)cc1`, the AC50 is 3.16 µM (active).
Consider `C[C@H]1CN(S(=O)(=O)c2cccc3cnccc23)CCN1`, for which the AC50 result is “inactive”.
As to `COc1ccc2cc(CCC(C)=O)ccc2c1`, the AC50 was 0.398 µM (active).
For `COC(=O)/C(=C\C(=O)c1ccccc1)Nc1cccc(C(F)(F)F)c1`, the AC50 was 2.24 µM (active).
On to `COc1ccc(CCCC(=O)NC2CCCCC2)cc1`, for which the AC50 is 25.1 µM (active).
On the same count and under the same terms, next, `NS(=O)(=O)c1cc2c(cc1Cl)N[C@@H](CC1CCCC1)NS2(=O)=O`: “inactive”.
Regarding `COCCNc1nc(-c2cccc(NS(C)(=O)=O)c2)nc2ccccc12`, the AC50 was 3.16 µM (active).
Same read-out and setting: next, `COc1ccc(NC(=O)c2ccc3c(=O)n(Cc4ccco4)c(=S)[nH]c3c2)c(OC)c1`: 0.794 µM (active).
Still for that read-out and setting: next, `Cc1ccc(S(=O)(=O)O/N=C2/CCCc3occc32)cc1`: “inactive”.

These data come from PubChem BioAssay AID1851 (National Center for Advancing Translational Sciences (NCATS), 2009).
